Inconclusive results are not listed. Values without a mark were called inactive. The source made the active and inactive calls. Unless noted, calls come from the whole dose curve; as a rule, active = well fitted curve in the direction sought with a large enough effect; inconclusive = small, poorly fitted or top-dose-only effect, or another doubt; inactive = no such curve, though single readings can be large; an effect the other way counts as inactive or inconclusive.
Assay: S16 Schwann cell viability assay (CellTiter-Glo assay) (AID 624031); note: nearly all actives have a fitted effect of over 70% in size;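 for activity change, negative = cytotoxicity: native untransfected S16 rat Schwann cells; cellular ATP luminescence as a viability measure; plate controls were DMSO-treated cells for no effect and cell-free wells for full effect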
Details: S16 rat Schwann cells viability, 24 h; series mostly up to 57.5 µM; activity change, negative = cytotoxicity: at the top concentration
Summary of the method: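 Rat S16 Schwann cells without reporter constructs received compound or DMSO for 24 h at 37 °C under 5% CO2. Cellular ATP was then quantified by CellTiter-Glo luminescence, with vehicle wells defined as 0% activity and cell-free wells as reference.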
Potency is the fitted concentration of half-maximal effect.

For `CCCCC(CC)COC(=O)c1ccc(N(C)C)cc1` (configuration not stated), which “activity change, negative = cytotoxicity” value is on record?
The value was -3.02%.

Which “activity change, negative = cytotoxicity” value does the source give for `C#C[C@]1(O)CC[C@H]2[C@@H]3CCC4=Cc5oncc5C[C@]4(C)[C@H]3CC[C@@]21C` here?
Its value is 3.73%.

For `OC[C@H]1O[C@@H]2O[C@H]3[C@H](O)[C@@H](O)[C@@H](O[C@H]4[C@H](O)[C@@H](O)[C@@H](O[C@H]5[C@H](O)[C@@H](O)[C@@H](O[C@H]6[C@H](O)[C@@H](O)[C@@H](O[C@H]7[C@H](O)[C@@H](O)[C@@H](O[C@H]8[C@H](O)[C@@H](O)[C@@H](O[C@H]1[C@H](O)[C@H]2O)O[C@@H]8CO)O[C@@H]7CO)O[C@@H]6CO)O[C@@H]5CO)O[C@@H]4CO)O[C@@H]3CO`, which “activity change, negative = cytotoxicity” value is on record?
Its value is -3.92%.

Which “activity change, negative = cytotoxicity” value does the source give for `CCCCCCCCOc1ccc(C(=O)c2ccccc2)c(O)c1` here?
Its value is -0.334%.

For `COc1cc([C@H]2Oc3cc([C@H]4Oc5cc(O)cc(O)c5C(=O)[C@@H]4O)ccc3O[C@@H]2CO)ccc1O`, which “activity change, negative = cytotoxicity” value is on record?
Its value is 8.02%.

Which “activity change, negative = cytotoxicity” value does the source give for `CCCCCCCCCCCCCCCC(=O)O` here?
The value was 8.02%.

For `Cc1c(-c2ccccc2)oc2c(C(=O)OCCN3CCCCC3)cccc2c1=O`, which “activity change, negative = cytotoxicity” value is on record?
Its value is -2.1% [at 25.7 µM].

With `CCc1oc2ccccc2c1C(=O)c1cc(I)c(O)c(I)c1` as the compound, how does the “activity change, negative = cytotoxicity” value read?
Its value is 0.372%.

With `O=c1[nH]c(=O)n([C@H]2C[C@H](O)[C@@H](CO)O2)cc1F` as the compound, how does the “activity change, negative = cytotoxicity” value read?
The value was 14.2%.

For `CCCN(CCC)S(=O)(=O)c1ccc(C(=O)O)cc1`, which “activity change, negative = cytotoxicity” value is on record?
Its value is -4.25%.

Which Potency does the source give for `CNCCCCOc1ccccc1Cc1ccccc1` here?
The Potency was 28.7 µM (active).

Assay: S16 Schwann cell PMP22 intronic element firefly luciferase assay (AID 624032); note: nearly all actives have a fitted effect of over 30% in size;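 for activity change, negative = inhibition: plate controls were DMSO for no effect and PTC124 positive control mean for full effect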
Details: S16 rat Schwann cells, PMP22 element FLuc, 24 h; series mostly up to 57.5 µM; activity change, negative = inhibition: at the top concentration
Summary of the method: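 Luciferase reporter of PMP22 intronic-element expression in stably transfected S16 rat Schwann cells, read by ONE-Glo luminescence after 24 h compound exposure at 37 C. Activity scaled between DMSO (0%) and positive-control PTC124; concentration-effect curves quality-classified.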

Which “activity change, negative = inhibition” value does the source give for `C=CCN1CCc2nc(N)sc2CC1` here?
Its value is 10.5%.

Which “activity change, negative = inhibition” value does the source give for `Cc1cc(CC(=O)O)c(C)n1-c1ccc(Cl)cc1` here?
Its value is -36.4%.

With `O=C(CCN1CCN2CCCC2C1)N1c2ccccc2Sc2ccc(Cl)cc21` (configuration not stated) as the compound, how does the “activity change, negative = inhibition” value read?
The value was -12.4%.

For `CN1CCN(C2=Nc3ccccc3Sc3ccc(Cl)cc32)CC1`, which “activity change, negative = inhibition” value is on record?
Its value is 71.4%.

Which “activity change, negative = inhibition” value does the source give for `O=C(Nc1ncc([N+](=O)[O-])s1)c1cccs1` here?
Its value is 52.9%.

Which “activity change, negative = inhibition” value does the source give for `CC(C)NCC(O)c1ccc2ccccc2c1` (configuration not stated) here?
Its value is -6.31%.

For `CCCCCCCCCCCCCC[N+](C)(C)Cc1ccccc1`, which Potency is on record?
The Potency was 32.2 µM (active).

Which “activity change, negative = inhibition” value does the source give for `CN1CCN(CCC(=O)N2c3ccccc3Sc3ccc(C(F)(F)F)cc32)CC1` here?
The value was -12.8%.

Which “activity change, negative = inhibition” value does the source give for `CN1CCC[C@@H]1CCO[C@](C)(c1ccccc1)c1ccc(Cl)cc1` here?
Its value is 82.4%.

With `O=[N+]([O-])c1cccc(S(=O)(=O)NCCNS(=O)(=O)c2cccc([N+](=O)[O-])c2)c1` as the compound, how does the “activity change, negative = inhibition” value read?
The value was -5.61%.

With `CO[C@]12C[C@@H](COC(=O)c3cncc(Br)c3)CN(C)[C@@H]1Cc1cn(C)c3cccc2c13` as the compound, how does the “activity change, negative = inhibition” value read?
Its value is -8.37%.

With `CCNC(=O)/C=C/c1cccc(Br)c1` as the compound, how does the “activity change, negative = inhibition” value read?
Its value is 62.7%.

With `NC(=S)N/N=C/c1cccnc1` as the compound, how does the “activity change, negative = inhibition” value read?
The value was -19.2%.

Which “activity change, negative = inhibition” value does the source give for `COc1ccccc1N1CCN(CCCCNC(=O)c2ccc(-c3ccc(C(C)=O)cc3)cc2)CC1` here?
Its value is 18.7%.

Which “activity change, negative = inhibition” value does the source give for `CCC1Nc2cc(Cl)c(S(N)(=O)=O)cc2S(=O)(=O)N1` (configuration not stated) here?
The value was 0.829%.

Which “activity change, negative = inhibition” value does the source give for `CCN(CC)CCOc1ccccc1C(=O)CCc1ccccc1` here?
The value was -10.4%.

Assay: S16 Schwann cell PMP22 intronic element beta-lactamase assay (AID 624044; calls by dose curve; note: nearly all actives have a fitted effect of over 15% in size;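 for ratio activity, negative = inhibition: 0% = DMSO and -100% = potassium clavulanate positive control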)
Details: S16 rat Schwann cells, PMP22 element beta-lactamase FRET, 24 h; series mostly up to 38.3 µM; ratio activity, negative = inhibition: at the top concentration
Summary of the method: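 Beta-lactamase reporter under a PMP22 intronic regulatory element in stable S16 rat Schwann cells; 24 h compound exposure. 460 nm blue signal normalized between DMSO (0%) and potassium clavulanate, with 535 nm FRET tracking viability; curves classed by r2 and response.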

For `O=C(CCN1CCN2CCCC2C1)N1c2ccccc2Sc2ccc(Cl)cc21` (configuration not stated), which “ratio activity, negative = inhibition” value is on record?
Its value is 0.456%.

With `NCc1ccccc1Sc1ccccc1CO` as the compound, how does the “ratio activity, negative = inhibition” value read?
The value was -0.887%.

With `NC(=O)n1c(O)c(C(=O)c2cccs2)c2cc(Cl)ccc21` as the compound, how does the “ratio activity, negative = inhibition” value read?
The value was -2.62%.

With `O=C(Nc1ncc([N+](=O)[O-])s1)c1cccs1` as the compound, how does the “ratio activity, negative = inhibition” value read?
The value was 5.96%.

With `CCCCC(CC)COC(=O)c1ccc(N(C)C)cc1` (configuration not stated) as the compound, how does the “ratio activity, negative = inhibition” value read?
The value was 6.38%.

With `C#C[C@]1(O)CC[C@H]2[C@@H]3CCC4=Cc5oncc5C[C@]4(C)[C@H]3CC[C@@]21C` as the compound, how does the “ratio activity, negative = inhibition” value read?
Its value is -4.39%.

Which “ratio activity, negative = inhibition” value does the source give for `NCCNc1cccc2ccccc12` here?
Its value is -3.25%.

With `CCCCCCCCCCCCCC[N+](C)(C)Cc1ccccc1` as the compound, how does the “ratio activity, negative = inhibition” value read?
Its value is -13.2%.

With `C=C[C@@]1(C)CC(=O)[C@]2(O)[C@@]3(C)[C@@H](O)CCC(C)(C)[C@@H]3[C@H](O)[C@H](OC(C)=O)[C@@]2(C)O1` as the compound, how does the Potency read?
Its Potency is 0.707 µM (active).

With `CN1CCN(CCC(=O)N2c3ccccc3Sc3ccc(C(F)(F)F)cc32)CC1` as the compound, how does the “ratio activity, negative = inhibition” value read?
The value was -0.887%.

Which “ratio activity, negative = inhibition” value does the source give for `COc1cc([C@H]2Oc3cc([C@H]4Oc5cc(O)cc(O)c5C(=O)[C@@H]4O)ccc3O[C@@H]2CO)ccc1O` here?
Its value is 2.42%.

With `CCCCCCCCCCCCCCCC(=O)O` as the compound, how does the “ratio activity, negative = inhibition” value read?
The value was -22.2%.

Which “ratio activity, negative = inhibition” value does the source give for `CN(CCCN1c2ccccc2CCc2ccccc21)CC(=O)c1ccc(Cl)cc1` here?
Its value is 3.34%.

For `Cc1c(-c2ccccc2)oc2c(C(=O)OCCN3CCCCC3)cccc2c1=O`, which “ratio activity, negative = inhibition” value is on record?
The value was -3.31% [at 17.1 µM].

Which “ratio activity, negative = inhibition” value does the source give for `O=[N+]([O-])c1cccc(S(=O)(=O)NCCNS(=O)(=O)c2cccc([N+](=O)[O-])c2)c1` here?
Its value is 5.64%.

With `CO[C@]12C[C@@H](COC(=O)c3cncc(Br)c3)CN(C)[C@@H]1Cc1cn(C)c3cccc2c13` as the compound, how does the “ratio activity, negative = inhibition” value read?
Its value is -10.5%.

For `CN1CCc2cccc3c2[C@H]1Cc1ccc(O)c(O)c1-3`, which “ratio activity, negative = inhibition” value is on record?
Its value is -7.38%.

With `CCc1oc2ccccc2c1C(=O)c1cc(I)c(O)c(I)c1` as the compound, how does the “ratio activity, negative = inhibition” value read?
The value was -0.354%.

For `NC(=S)N/N=C/c1cccnc1`, which “ratio activity, negative = inhibition” value is on record?
Its value is 2.41%.

With `O=c1[nH]c(=O)n([C@H]2C[C@H](O)[C@@H](CO)O2)cc1F` as the compound, how does the Potency read?
Its Potency is 0.0056 µM (active).

Which Potency does the source give for `Cc1ccc2c(Br)cc(Br)c(O)c2n1` here?
The Potency was 17.8 µM (active).

With `CNCCCCOc1ccccc1Cc1ccccc1` as the compound, how does the “ratio activity, negative = inhibition” value read?
Its value is -28.7%.

With `O=C(CN1CCN(Cc2ccc3c(c2)OCO3)CC1)N1c2ccccc2Sc2ccccc21` as the compound, how does the “ratio activity, negative = inhibition” value read?
Its value is 0.888%.

For `CCN(CC)CCOc1ccccc1C(=O)CCc1ccccc1`, which “ratio activity, negative = inhibition” value is on record?
The value was -4.37%.

With `CN(Cc1ccc(C(C)(C)C)cc1)Cc1cccc2ccccc12` as the compound, how does the “ratio activity, negative = inhibition” value read?
The value was -7.43%.

Source: PubChem BioAssay (NCATS)
